Compounds without any hit were thinned out: in the full panel of roughly 83,000, 20% have a hit.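 Interpretation: 100, growth as untreated; towards 0, rising growth inhibition; 0, no net growth; 0 to -100, cell death. Compounds scoring below 10 were considered active.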 The source made the active and inactive calls.

The subject of one assay is OVCAR-3 ovarian. Nature of the assay: NCI-60 one-dose screen, 48 h (100 = growth as untreated, 0 = no growth, -100 = all killed). The note with it: 10 µM unless noted.
On to `CCOC(=O)c1c(C)[nH]c2ccc(O)cc12`, for which the growth is 105% (inactive). Same read-out and setting: in the case of `CCC1CCCCN1C(=S)N/N=C(\C)c1ccccn1` (stereo not drawn) it was -18.9% (active). Turning to `CC(/C=N/NC(N)=S)Cc1ccc(C(C)C)cc1` (stereo not drawn), the growth was 77.7% (inactive). On the same count and under the same terms, in the case of `Nc1ccc(C(=O)/C=C/c2ccccc2)cc1` it was 75.2% (inactive); in that of `Cc1oc2c(C)c3oc(=O)cc(C)c3cc2c1CCl`, 61.6% (inactive); in that of `O=C(/C(Cl)=N/O)c1ccc(-c2ccccc2)cc1`, 72.3% (inactive). As for `CC(C)c1ccc(Nc2n[nH]c(=S)s2)cc1`, the growth was 98.9% (inactive). For `NC(=S)N/N=C\c1nccc2c(N)cccc12`, the growth is 42.6% (inactive).

Take `COc1cc2c(c(OC)c1OC)-c1ccc(NCc3ccccc3)c(=O)cc1[C@@H](NC(C)=O)CC2`: the growth is -39.2% (active).

With `CCCCCCCCCCCCCCCCSC(=NCC)NCC`, the growth was -18.1% (active).

For `CN(Cc1ccccc1)c1ccc(SC#N)cc1`, the growth was 71.4% (inactive). On the same count and under the same terms, under `CC(=O)Nc1ccc(C(=O)CCl)cc1` stands -21.6% (active); under `O=[N+]([O-])c1ccc(N2CCN(Cc3ccccc3)CC2)c2c1no[n+]2[O-]`, -53.7% (active); under `CCOC(=O)NC(/C=C/c1ccccc1)NC(=O)OCC`, 107% (inactive). On the same count and under the same terms, in the case of `CCCCN(CCCC)CCCCCCCCCCO` it was 104% (inactive); in that of `S=C1SCN(Cc2cccs2)CN1Cc1cccs1`, 111% (inactive); in that of `CCOC(=O)/C(=C\c1ccc2ccccc2c1)P(=O)(OCC)OCC`, 27.4% (inactive). Still for that read-out and setting: in the case of `Nc1ccc(Oc2ccccc2)c(Cl)c1` it was 113% (inactive); in that of `COc1ccc(C(Cn2ccnc2)Sc2ccc(Cl)c(Cl)c2)cc1` (stereo not drawn), 89.7% (inactive); in that of `O=[N+]([O-])/C(=C/c1ccccc1)c1ccccc1`, 109% (inactive). Regarding `CCCCCCC1N=C(N)N=C(N)N1c1cccc(Cl)c1` (stereo not drawn), the growth was 41.5% (inactive). Same read-out and setting: in the case of `O=C1C=CC(=O)N1C1CCCCCCCCCCC1` it was 53% (inactive). The same measure, in the same setting: under `Cc1nc(Sc2nc3ccc([N+](=O)[O-])cc3s2)sc1C` stands -2.8% (active); under `Fc1ccc(NCCS)cc1`, 107% (inactive); under `OCCOSCCO`, 120% (inactive). On the same count and under the same terms, under `COc1cc(OC)c(/C=C/c2c3ccccc3cc[n+]2C)c(OC)c1` stands 5.9% (active); under `CC(C)(C)c1ccc(O)c(Br)c1`, 99.2% (inactive); under `O=C/C=C/c1ccc([N+](=O)[O-])cc1`, 104% (inactive). Turning to `COc1ccc2nc3cc(Cl)ccc3c(NCCCCCN3CCCCC3)c2c1`, the growth is -21.8% (active). The same measure, in the same setting: in the case of `COc1cc(-c2ccc(-[n+]3nc(-c4ccc([N+](=O)[O-])cc4)nn3-c3ccc([N+](=O)[O-])cc3)c(OC)c2)ccc1-[n+]1nc(-c2ccc([N+](=O)[O-])cc2)nn1-c1ccc([N+](=O)[O-])cc1` it was 32% (inactive); in that of `O=C1C=CC(=O)N1c1cc(Cl)c(Cl)cc1Cl`, 111% (inactive); in that of `Nc1cccc2cccc([N+](=O)[O-])c12`, 124% (inactive). The same measure, in the same setting: under `CCc1cnc2ccccc2c1/C=C/c1ccc(N(C)C)cc1` stands 16.9% (inactive). Still for that read-out and setting: in the case of `O=[N+]([O-])c1ccc(C2N(Cc3ccc(Cl)cc3)CCN2Cc2ccc(Cl)cc2)cc1` it was 91.3% (inactive). Regarding `Oc1ccc2c(c1)CCc1ccccc1-2`, the growth was 112% (inactive).

Take `COc1cc(/C=C2\SC(=S)N(/C=C/c3nc4ccccc4[nH]c3=O)C2=O)cc(OC)c1OC`: the growth was 89.4% (inactive).

On to `CC(C)(C)CC(C)(C)c1ccc(OCCOCCSC(=N)N)cc1`, for which the growth was 25.3% (inactive).

The test system of another assay is HS 578T breast. The description is as above. The note with it: 10 µM unless noted.
As to `CCOC(=O)c1c(C)[nH]c2ccc(O)cc12`, the growth was 92% (inactive). `CCC1CCCCN1C(=S)N/N=C(\C)c1ccccn1` (stereo not drawn): the growth is -3.92% (active). For the compound `CC(/C=N/NC(N)=S)Cc1ccc(C(C)C)cc1` (stereo not drawn), the growth was 71.7% (inactive). The same measure, in the same setting: under `Nc1ccc(C(=O)/C=C/c2ccccc2)cc1` stands 106% (inactive); under `Cc1oc2c(C)c3oc(=O)cc(C)c3cc2c1CCl`, 77.6% (inactive).

With `O=C(/C(Cl)=N/O)c1ccc(-c2ccccc2)cc1`, the growth was 110% (inactive).

For `CC(C)c1ccc(Nc2n[nH]c(=S)s2)cc1`, the growth was 116% (inactive). With `NC(=S)N/N=C\c1nccc2c(N)cccc12`, the growth is 57.6% (inactive). In the case of `COc1cc2c(c(OC)c1OC)-c1ccc(NCc3ccccc3)c(=O)cc1[C@@H](NC(C)=O)CC2`, the growth was 17.3% (inactive). Same read-out and setting: in the case of `CCCCCCCCCCCCCCCCSC(=NCC)NCC` it was 66.1% (inactive). As for `CN(Cc1ccccc1)c1ccc(SC#N)cc1`, the growth is 89.7% (inactive). Still for that read-out and setting: in the case of `CC(=O)Nc1ccc(C(=O)CCl)cc1` it was 19% (inactive); in that of `O=[N+]([O-])c1ccc(N2CCN(Cc3ccccc3)CC2)c2c1no[n+]2[O-]`, 30.5% (inactive). Turning to `CCOC(=O)NC(/C=C/c1ccccc1)NC(=O)OCC`, the growth was 103% (inactive).

Turning to `CCCCN(CCCC)CCCCCCCCCCO`, the growth was 105% (inactive). Consider `S=C1SCN(Cc2cccs2)CN1Cc1cccs1`, for which the growth is 91.1% (inactive). Still for that read-out and setting: in the case of `CCOC(=O)/C(=C\c1ccc2ccccc2c1)P(=O)(OCC)OCC` it was 16.7% (inactive); in that of `Nc1ccc(Oc2ccccc2)c(Cl)c1`, 91.7% (inactive); in that of `COc1ccc(C(Cn2ccnc2)Sc2ccc(Cl)c(Cl)c2)cc1` (stereo not drawn), 112% (inactive). Still for that read-out and setting: under `O=[N+]([O-])/C(=C/c1ccccc1)c1ccccc1` stands 110% (inactive).

Take `CCCCCCC1N=C(N)N=C(N)N1c1cccc(Cl)c1` (stereo not drawn): the growth was 55.2% (inactive). Turning to `O=C1C=CC(=O)N1C1CCCCCCCCCCC1`, the growth is 108% (inactive). Consider `Cc1nc(Sc2nc3ccc([N+](=O)[O-])cc3s2)sc1C`, for which the growth was 50% (inactive). Take `Fc1ccc(NCCS)cc1`: the growth is 115% (inactive). On the same count and under the same terms, under `OCCOSCCO` stands 115% (inactive); under `COc1cc(OC)c(/C=C/c2c3ccccc3cc[n+]2C)c(OC)c1`, 46.3% (inactive); under `CC(C)(C)c1ccc(O)c(Br)c1`, 96.4% (inactive). As to `O=C/C=C/c1ccc([N+](=O)[O-])cc1`, the growth is 100% (inactive). Turning to `COc1ccc2nc3cc(Cl)ccc3c(NCCCCCN3CCCCC3)c2c1`, the growth was 35.3% (inactive).

Consider `O=C1C=CC(=O)N1c1cc(Cl)c(Cl)cc1Cl`, for which the growth is 137% (inactive). The same measure, in the same setting: in the case of `Nc1cccc2cccc([N+](=O)[O-])c12` it was 103% (inactive); in that of `CCc1cnc2ccccc2c1/C=C/c1ccc(N(C)C)cc1`, 62.8% (inactive). Regarding `O=[N+]([O-])c1ccc(C2N(Cc3ccc(Cl)cc3)CCN2Cc2ccc(Cl)cc2)cc1`, the growth was 102% (inactive).

`Oc1ccc2c(c1)CCc1ccccc1-2`: the growth is 96.8% (inactive).

As to `COc1cc(/C=C2\SC(=S)N(/C=C/c3nc4ccccc4[nH]c3=O)C2=O)cc(OC)c1OC`, the growth was 74.4% (inactive).

For the compound `CC(C)(C)CC(C)(C)c1ccc(OCCOCCSC(=N)N)cc1`, the growth was 33.9% (inactive).

Source of the values: PubChem BioAssay (NCI).
